Results as given in the supplement of paper PMC6609913.
Structures can show the parent of a compound that is named as a salt. ± gives the standard deviation of the averaged measurements. In all, about 1,300 compounds were measured (“normalised cell viability”: median about 1, lowest 2% from about 0.15 on). This is one part of a sample in which the lowest values are shown more often than they occur.

System: V-C8 + BRCA2 (BRCA2-proficient hamster cells)
Assay: normalised cell viability (fraction of plate median); higher = more viable cells (less toxic)
Conditions: 5 µM
Summary of the method: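 Hamster V-C8 cells with and without restored BRCA2 were exposed in 96-well plates to library drugs at 5 μM for 3 days (screen 1) or 6 days (screen 2). Cell viability was scored by resazurin assay, then median-plate normalised, averaging triplicate wells.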

| Compound | normalised cell viability (treatment time: 3 days) | normalised cell viability (treatment time: 6 days) |
| --- | --- | --- |
| Cc1cc(=O)n(-c2ccccc2)n1C [Antipyrine] | 0.997 ± 0.038 | 1.02 ± 0.046 |
| CN1C2CCCC1CC(NC(=O)c1nn(C)c3ccccc13)C2 (stereo not drawn) [Granisetron] | 1.03 ± 0.036 | 1.01 ± 0.017 |
| CC1CNc2c(cccc2S(=O)(=O)N[C@@H](CCCNC(=N)N)C(=O)N2CC[C@@H](C)C[C@@H]2C(=O)O)C1 (stereo partly drawn) [Argatroban] | 1.203 ± 0.0019 | 1.12 ± 0.14 |
| OCC(O)CN1CCN(c2ccccc2)CC1 (racemic) [Dropropizine (R,S)] | 1.07 ± 0.041 | 0.9583 ± 0.0092 |
| CNC(=O)c1c(I)c(C(=O)NCC(=O)Nc2c(I)c(C(=O)O)c(I)c(C(=O)NCCO)c2I)c(I)c(N(C)C(C)=O)c1I [Ioxaglic acid] | 1 ± 0.058 | 1.11 ± 0.086 |
| CC(=O)[C@@]12O[C@](C)(c3ccccc3)O[C@@H]1C[C@H]1[C@@H]3CCC4=CC(=O)CC[C@]4(C)[C@H]3CC[C@@]12C [Algestone acetophenide] | 0.968 ± 0.025 | 1.07 ± 0.1 |
| CC(=O)NC[C@H]1CN(c2ccc(N3CCOCC3)c(F)c2)C(=O)O1 [Linezolid] | 1.06 ± 0.11 | 1.04 ± 0.04 |
| CN1CCCC(CC2c3ccccc3Sc3ccccc32)C1 (stereo not drawn) [Metixene hydrochloride] | 0.867 ± 0.014 | 0.888 ± 0.012 |
| COc1ccc(C(=O)CC(=O)c2ccc(C(C)(C)C)cc2)cc1 [Avobenzone] | 1.02 ± 0.057 | 1.04 ± 0.12 |
| CCCCCCC[N+](CC)(CC)CCCCc1ccc(Cl)cc1 [Clofilium tosylate] | 0.897 ± 0.063 | 0.935 ± 0.094 |
| COC(=O)Nc1nc2cc(C(=O)c3ccc(F)cc3)ccc2[nH]1 [Flubendazol] | 0.168 ± 0.017 | 0.167 ± 0.0085 |
| NS(=O)(=O)c1cc(Cl)c(Cl)c(S(N)(=O)=O)c1 [Dichlorphenamide] | 1.09 ± 0.05 | 0.961 ± 0.035 |
| COc1cc([C@@H]2c3cc4c(cc3[C@@H](O[C@@H]3O[C@@H]5CO[C@@H](C)O[C@H]5[C@H](O)[C@H]3O)[C@H]3COC(=O)[C@H]23)OCO4)cc(OC)c1O [Etoposide] | 0.141 ± 0.0097 | 0.15 ± 0.017 |
| C[C@@H](O)[C@H]1C(=O)N2C(C(=O)O)=C(S[C@@H]3CN[C@H](C(=O)N(C)C)C3)[C@H](C)[C@H]12 [Meropenem] | 1.02 ± 0.037 | 1.04 ± 0.053 |
| CNC[C@H](O)[C@@H](O)[C@H](O)[C@H](O)CO [Meglumine] | 0.938 ± 0.094 | 0.983 ± 0.037 |
| COC(=O)Nc1nc2cc([S+]([O-])c3ccccc3)ccc2[nH]1 (stereo not drawn) [Oxfendazol] | 0.74 ± 0.055 | 0.827 ± 0.05 |
| COC(=O)C1=C(C)NC(C)=C(C(=O)OC2CCCN(Cc3ccccc3)C2)C1c1cccc([N+](=O)[O-])c1 (stereo not drawn) [Benidipine hydrochloride] | 0.988 ± 0.065 | 0.97 ± 0.04 |
| Nc1ccc(C(=O)O)c(O)c1 [4-aminosalicylic acid] | 0.944 ± 0.086 | 1.03 ± 0.043 |
| Nc1c2ccccc2nc2ccccc12 [Aminacrine] | 0.139 ± 0.0043 | 0.156 ± 0.024 |
| CCN(CC)CCCC(C)Nc1c2ccc(Cl)cc2nc2ccc(OC)cc12 (stereo not drawn) [Quinacrine dihydrochloride dihydrate] | 0.133 ± 0.0038 | 0.107 ± 0.0083 |
| C[C@@H]1NC(=O)NC1=O [Methylhydantoin-5-(L)] | 0.988 ± 0.053 | 1.07 ± 0.046 |
| C[N+](C)(C)CCOC(N)=O [Carbachol] | 0.953 ± 0.043 | 1.01 ± 0.036 |
| Clc1ccc(COC(Cn2ccnc2)c2ccc(Cl)cc2Cl)cc1 (stereo not drawn) [Econazole nitrate] | 1 ± 0.025 | 1.04 ± 0.049 |

| Compound | normalised cell viability (treatment time: 3 days) | normalised cell viability (treatment time: 6 days) |
| --- | --- | --- |
| COC(=O)C1=C(C)NC(C)=C(C(=O)OC(C)C)C1c1cccc2nonc12 (stereo not drawn) [Isradipine] | 1.02 ± 0.032 | 0.9264 ± 0.0066 |
| CC(C)Cn1cnc2c(N)nc3ccccc3c21 [Imiquimod] | 1.02 ± 0.042 | 1.019 ± 0.0077 |
| CCN(Cc1ccncc1)C(=O)C(CO)c1ccccc1 (stereo not drawn) [Tropicamide] | 1.065 ± 0.0083 | 1.01 ± 0.043 |
| CN1CCC(OC(c2ccccc2)c2ccccc2)CC1 [Diphenylpyraline hydrochloride] | 0.976 ± 0.11 | 1.04 ± 0.037 |
| CCOC(=O)OC(C)OC1=C(C(=O)Nc2ccccn2)N(C)S(=O)(=O)c2ccccc21 (stereo not drawn) [Ampiroxicam] | 1 ± 0.034 | 0.994 ± 0.079 |
| CCN(CC)CCc1nc(-c2ccccc2)no1 [Oxalamine citrate salt] | 1 ± 0.018 | 1.01 ± 0.03 |
| CCCCC(C)(O)C/C=C/[C@H]1[C@H](O)CC(=O)[C@@H]1CCCCCCC(=O)OC (mixture of isomers) [Misoprostol] | 0.976 ± 0.09 | 1.03 ± 0.024 |
| N=C(N)NCC1COC2(CCCCC2)O1 (stereo not drawn) [Guanadrel sulfate] | 1.06 ± 0.038 | 1.03 ± 0.041 |
| N=C(N)N/N=C/c1c(Cl)cccc1Cl [Guanabenz acetate] | 1.1 ± 0.022 | 1.01 ± 0.082 |
| CCN(CC)CCOC(=O)C1(c2ccc([N+](=O)[O-])cc2)CCCC1 [Nitrocaramiphen hydrochloride] | 1.06 ± 0.024 | 1.038 ± 0.0056 |
| O=C(NCCO[N+](=O)[O-])c1cccnc1 [Nicorandil] | 1.11 ± 0.072 | 1.11 ± 0.13 |
| CC(C)/N=c1\cc2n(-c3ccc(Cl)cc3)c3ccccc3nc-2cc1Nc1ccc(Cl)cc1 [Clofazimine] | 0.274 ± 0.021 | 0.346 ± 0.037 |
| N=C(NCCCCCCNC(=N)NC(=N)Nc1ccc(Cl)cc1)NC(=N)Nc1ccc(Cl)cc1 [Chlorhexidine] | 0.117 ± 0.0076 | 0.103 ± 0.0066 |
| c1ccc2c(c1)CCCc1cc(NCCN3CCOCC3)nnc1-2 | 0.803 ± 0.038 | 0.87 ± 0.091 |
| COC(=O)Nc1nc2cc(C(=O)c3ccccc3)ccc2[nH]1 [Mebendazole] | 0.163 ± 0.013 | 0.151 ± 0.0072 |
| Nc1ccn([C@@H]2O[C@H](CO)[C@@H](O)C2(F)F)c(=O)n1 [Gemcitabine] | 0.212 ± 0.014 | 0.183 ± 0.0099 |
| CC(C)NCC(O)c1ccc2ccccc2c1 (stereo not drawn) [Pronethalol hydrochloride] | 0.972 ± 0.037 | 0.995 ± 0.041 |
| CC(=O)Oc1cccc2c1C(=O)c1c(OC(C)=O)cc(C(=O)O)cc1C2=O [Diacerein] | 0.749 ± 0.038 | 0.796 ± 0.027 |
| Cn1cnc([N+](=O)[O-])c1Sc1ncnc2[nH]cnc12 [Azathioprine] | 0.93 ± 0.032 | 0.93 ± 0.045 |
| C[C@@H]1CN(c2c(F)c(N)c3c(=O)c(C(=O)O)cn(C4CC4)c3c2F)C[C@H](C)N1 [Sparfloxacin] | 1.027 ± 0.009 | 1.05 ± 0.056 |
| CC(C)n1c(/C=C/C(O)CC(O)CC(=O)O)c(-c2ccc(F)cc2)c2ccccc21 (stereo not drawn) [Fluvastatin sodium salt] | 0.134 ± 0.0077 | 0.155 ± 0.013 |
| CN1[C@@H]2CC[C@H]1C[C@@H](OC(=O)c1c[nH]c3ccccc13)C2 [Tropisetron HCl] | 1.05 ± 0.12 | 1.24 ± 0.074 |
| CO[C@H]1C[C@H](O[C@H]2[C@H](C)[C@@H](O[C@@H]3O[C@H](C)C[C@H](N(C)C)[C@H]3OC(C)=O)[C@@H](C)C[C@@]3(CO3)C(=O)[C@H](C)[C@@H](OC(C)=O)[C@@H](C)[C@@H](C)OC(=O)[C@@H]2C)O[C@@H](C)[C@@H]1OC(C)=O [Troleandomycin] | 1.08 ± 0.027 | 1.06 ± 0.04 |

| Compound | normalised cell viability (treatment time: 3 days) | normalised cell viability (treatment time: 6 days) |
| --- | --- | --- |
| C1CCC(C(CC2CCCCN2)C2CCCCC2)CC1 (stereo not drawn) [Perhexiline maleate] | 0.135 ± 0.0029 | 0.125 ± 0.015 |
| Cc1cc(/C=C/c2ccc3cc(N(C)C)ccc3[n+]2C)c(C)n1-c1ccccc1 [Pyrvinium pamoate] | 0.144 ± 0.0086 | 0.171 ± 0.014 |
| CS(=O)(=O)c1ccc([C@@H](O)[C@@H](CO)NC(=O)C(Cl)Cl)cc1 [Thiamphenicol] | 0.9701 ± 0.0087 | 0.927 ± 0.02 |
| CN(Cc1cc(Br)cc(Br)c1N)C1CCCCC1 [Bromhexine hydrochloride] | 0.949 ± 0.042 | 1.02 ± 0.072 |
| Nc1c2c(nc3ccccc13)CCCC2 [Tacrine hydrochloride] | 0.905 ± 0.038 | 1.09 ± 0.014 |
| CC1(C)OC(=O)NC1=O [Dimethadione] | 1.08 ± 0.064 | 0.964 ± 0.043 |
| CCN(CC)CCOCCOC(=O)C1(c2ccccc2)CCCC1 [Carbetapentane citrate] | 0.163 ± 0.0089 | 0.181 ± 0.0049 |
| CCN(CC)CCN[C@@H](C(=O)OCCC(C)C)c1ccccc1 [Camylofine chlorhydrate] | 0.957 ± 0.014 | 0.998 ± 0.096 |
| CC(=O)N(CC(O)CN(C(C)=O)c1c(I)c(C(=O)NCC(O)CO)c(I)c(C(=O)NCC(O)CO)c1I)c1c(I)c(C(=O)NCC(O)CO)c(I)c(C(=O)NCC(O)CO)c1I (stereo not drawn) [Iodixanol] | 0.975 ± 0.053 | 1 ± 0.059 |
| CCCN(CCC)C(=O)C(CCC(=O)O)NC(=O)c1ccccc1 (stereo not drawn) [Proglumide] | 0.993 ± 0.11 | 0.986 ± 0.14 |
| CCOC(=O)c1ccc(N)cc1 [Benzocaine] | 0.871 ± 0.023 | 0.9583 ± 0.0066 |
| COC(=O)Nc1nc2ccc(SC(C)C)cc2[nH]1 [Methiazole] | 0.231 ± 0.016 | 0.245 ± 0.017 |
| O=C(Nc1ccc([N+](=O)[O-])cc1Cl)c1cc(Cl)ccc1O [Niclosamide] | 0.139 ± 0.0082 | 0.127 ± 0.0065 |
| Cc1cc2cc3c(C)cc(=O)oc3c(C)c2o1 [Trioxsalen] | 0.991 ± 0.036 | 0.818 ± 0.12 |
| Cc1ccc(Cl)c(Nc2ccccc2C(=O)O)c1Cl [Meclofenamic acid sodium salt monohydrate] | 1.02 ± 0.068 | 1.08 ± 0.084 |
| COCCCC/C(=N\OCCN)c1ccc(C(F)(F)F)cc1 [Fluvoxamine maleate] | 0.97 ± 0.029 | 1.17 ± 0.13 |
| Cc1nnc(SCC2=C(C(=O)O)N3C(=O)[C@@H](NC(=O)Cn4cnnn4)[C@H]3SC2)s1 [Cefazolin sodium salt] | 1.1 ± 0.034 | 1.01 ± 0.12 |
| COc1cc2c(cc1OC)C(=O)C(CC1CCN(Cc3ccccc3)CC1)C2 (stereo not drawn) [Donepezil hydrochloride] | 1.007 ± 0.0092 | 1.05 ± 0.074 |
| Cn1c(=O)c2c(ncn2C)n(C)c1=O [Caffeine] | 0.998 ± 0.053 | 0.996 ± 0.057 |
| CCN(CC)C(=O)/C(C#N)=C/c1cc(O)c(O)c([N+](=O)[O-])c1 [Entacapone] | 0.944 ± 0.013 | 1.03 ± 0.03 |
| CCCCN1CCCCC1C(=O)Nc1c(C)cccc1C (stereo not drawn) [Bupivacaine hydrochloride] | 0.962 ± 0.049 | 1.03 ± 0.038 |
| CN(C/C=C/C#CC(C)(C)C)Cc1cccc2ccccc12 [Terbinafine] | 0.206 ± 0.0049 | 0.339 ± 0.031 |
| O=C(CCCN1CCC(O)(c2ccc(Br)cc2)CC1)c1ccc(F)cc1 [Bromperidol] | 0.976 ± 0.027 | 0.979 ± 0.038 |
